Screening results deposited in PubChem BioAssay by National Center for Advancing Translational Sciences (NCATS).
A selection: hits, their analogues and other compounds. The true share with any hit is near 17%.
TDP1 inh: TDP1 (human) enzyme inhibition. recombinant TDP1, AlphaScreen DNA substrate cleavage. Potency, µM (top dose mostly 130 µM), for the others: at the top dose activity change, negative = inhibition, most hits filed as inhibitors. actives 0.28% (n = 350,000). AID 485290; further: on the % scale 0 is the no-effect control and ±100 the full control effect; nearly all actives have a fitted effect of over 40% in size
Target sequence (Q9NUW8 whole entry, looked up): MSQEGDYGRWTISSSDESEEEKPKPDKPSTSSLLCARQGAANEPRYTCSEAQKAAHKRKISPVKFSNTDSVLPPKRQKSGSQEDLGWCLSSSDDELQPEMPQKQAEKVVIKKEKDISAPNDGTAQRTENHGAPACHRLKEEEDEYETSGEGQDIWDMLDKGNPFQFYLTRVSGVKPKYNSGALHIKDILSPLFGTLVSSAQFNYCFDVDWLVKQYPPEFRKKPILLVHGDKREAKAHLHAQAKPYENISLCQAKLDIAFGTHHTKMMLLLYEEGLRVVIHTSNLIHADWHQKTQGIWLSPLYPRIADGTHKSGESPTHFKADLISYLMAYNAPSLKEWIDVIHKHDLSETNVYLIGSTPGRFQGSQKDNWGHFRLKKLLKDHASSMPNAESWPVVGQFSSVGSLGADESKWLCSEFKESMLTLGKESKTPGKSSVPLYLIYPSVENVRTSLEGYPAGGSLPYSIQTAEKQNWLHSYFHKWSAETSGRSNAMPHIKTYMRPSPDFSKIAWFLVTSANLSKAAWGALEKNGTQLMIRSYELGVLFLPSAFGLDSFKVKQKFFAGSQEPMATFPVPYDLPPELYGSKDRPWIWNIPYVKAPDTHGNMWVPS
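Recombinant E. coli-expressed Tdp1 (1 nM) preincubated with compound 15 min at RT, then 5'-biotin/3'-phosphotyrosine-FITC DNA substrate (15 nM) added for 5 min. AlphaScreen beads (10 ug/ml) added, 10 min RT; tyrosine-FITC cleavage read as signal loss.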
DT40 TDP1 CPT: DT40-hTDP1 cell growth loss with CPT | actives 12% (n = 420,000) | Potency, µM (top dose mostly 46.2 µM), without a hit: at the highest dose activity change, negative = growth inhibition, usual class: inhibitors | chicken DT40 Tdp1-/-;hTDP1 cells + 20 nM CPT, ATP luminescence, 48 h; further: on the % scale 0 is the no-effect control and ±100 the full control effect; nearly all actives have a fitted effect of over 55% in size
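Cell growth measured by CellTiter-Glo luminescence after a minimum 48 h, 37 C compound exposure with 20 nM CPT in Tdp1-knockout DT40 cells stably expressing hTDP1, seeded 400/well; qHTS titration format.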
ClpP mod: qHTS Assay for Activators of ClpP. purified B. subtilis ClpP, FRET peptide cleavage, 20 min. AID 651965, 2013. Potency, µM (series often up to 57.5 µM), inactives show at the top dose activity change, negative = active. ATP-dependent Clp protease proteolytic subunit (Bacillus subtilis (strain 168)), P80244. actives 1.9% (n = 340,000); active means well fitted falling curve with a large enough effect; inconclusive means small, poorly fitted or top-dose-only effect; inactive means no such curve, though single readings can be large or run the other way; further: the source files actives as falling curves though it sought activators and does not explain the sign; nearly all actives have a fitted effect of over 65% in size
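Buffer: 100 mM Tris/HCl pH8, 100 mM KCl, 0.05% low protease BSA, 2.5% glycerol, 0.01% Tween-20. ClpP 10 microg/mL final; 20 min RT; delta FRET normalized to ADEP and DMSO controls.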
TDP1 cell noCPT: qHTS for Inhibitors of human tyrosyl-DNA phosphodiesterase 1 (TDP1): qHTS in cells in absence of CPT. DT40 Tdp1-/- hTDP1 cells, no CPT, ATP luminescence, 48 h. Potency, µM (doses to about 46.2 µM), without a hit: at the highest dose activity change, negative = growth inhibition, usual class: inhibitors. actives 15% (n = 420,000); further: on the % scale 0 is the no-effect control and ±100 the full control effect; nearly all actives have a fitted effect of over 55% in size
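No-CPT arm: Tdp1-/-;hTDP1 DT40 cells (400/well) plus compounds, incubated ≥48 hr at 37 °C. Readout CellTiter-Glo luminescence.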
* marks the source's active call; other numbers are inactive results; ? = inconclusive; nt = not tested or not shown; [ ] = remark or other dose. Unless noted, the call rests on the fitted dose curve; in most records, active means well fitted curve in the direction sought with a large enough effect; inconclusive means small, poorly fitted or top-dose-only effect, or another doubt; inactive means no such curve, though single readings can be large; an effect the other way counts as inactive or inconclusive. Potency means the concentration at half of the fitted maximal effect.

SMILES	TDP1 inh	DT40 TDP1 CPT	ClpP mod	TDP1 cell noCPT
Cc1nc([N+](=O)[O-])c(Sc2nc3ccccc3n2C)n1Cc1ccccc1	4%	?	1%	5.2µM*
COc1ccc(CCNc2nc(-c3ccc(O)cc3)cs2)cc1OC	10%	16µM*	1%	16µM*
COc1cc2c(N3CCN(C(=O)Nc4ccc(OC(C)C)cc4)CC3)ncnc2cc1OCCCN1CCCCC1	nt	?	nt	21µM*
CCOC(=O)c1ccc(S(=O)(=O)N2CCN(CC(O)COc3ccc(C#N)cc3)CC2)cc1 (stereo unspecified)	nt	?	nt	18µM*
CC1(C(=O)O)CCCN1C(=O)c1cccc(OC(F)(F)F)c1 (stereo unspecified)	nt	-15%	0%	-1%
Cc1c(C(=O)N2CCN(c3ccccn3)CC2)oc2ccccc12	-1%	?	0%	?
O=C(CCC(=O)N1CCOc2ccccc21)NCc1cccnc1	nt	1%	-1%	-1%
C=CCNC(=S)N/N=C(\C)c1cccc(NC(C)=O)c1	5%	9%	2%	-4%
CC(=O)c1cccc(NC(=O)N2C3CCC2CC(NC(=O)C2CC2)C3)c1 (stereo unspecified)	-8%	6%	0%	9%
O=C(O)COn1c(-c2ccccc2)nc2ccc(Cl)cc21	4%	27%	nt	-10%
COc1ccccc1NC(=O)c1c(C)cc(C)nc1SCC(=O)Nc1ccc(C)cc1	1%	?	0%	?
COC(=O)[C@H]1C[C@@]2(O)CN(S(=O)(=O)c3ccc(C)cc3)C[C@@]2(OC(=O)NCc2ccccc2)C[C@H]1C(=O)OC	nt	?	2%	?
COc1ccc(Cc2c(-c3ccc(F)cc3)nc3ccc(Br)cn23)c(C)c1	nt	-29%	-6%	?
C[C@H](CO)N1C[C@H](C)[C@@H](CN(C)Cc2ccc(C(=O)Nc3ccccc3N)cc2)Oc2c(NC(=O)C3CCCCC3)cccc2C1=O	5%	15µM*	-3%	15µM*
O=C(COC(=O)c1ccc(S(=O)(=O)N2CCCCC2)cc1)NCc1ccc(F)cc1	-18%	-6%	-25%	-2%
CCN(CC(=O)NCc1ccc(F)cc1)C(=O)/C=C/c1ccc(S(=O)(=O)N(CC)CC)cc1	9%	23µM*	nt	21µM*
COc1ccc(N2C(=S)N(C(=O)c3ccccc3)C(=Nc3ccccc3)C2=Nc2ccccc2)cc1	nt	?	-1%	18µM*
Cc1cccc(Nc2nc(-c3ccccn3)cs2)n1	12%	5.2µM*	-4%	6.5µM*
Cc1ccccc1OCC(=O)Nc1ccc2[nH]c(=O)sc2c1	2%	?	-5%	16µM*
CCOC(=O)c1sc(Nc2nc3c(OC)cccc3s2)cc1C	-2%	?	25µM*	16µM*
Cc1ccc2nc(/C=C/c3ccc(N(C)C)cc3)ccc2c1	nt	13µM*	-4%	13µM*
COc1ccc(N2Cc3cccc(C(=O)Nc4ccc(F)cc4)c3C2=O)cc1	2%	10µM*	-28%	8.2µM*
O=C(CN1CCOCC1)Nc1c2c(nc3ccccc13)N(Cc1ccccc1)CC2	0%	-26%	22µM*	-15%
CCCCn1c(O)c(N=Nc2ccccc2O)c2ccccc21	7%	23µM*	-10%	?
Clc1ccc2ncc(-c3nnnn3-c3ccccc3)c(-c3ccccc3)c2c1	2%	?	-5%	?
SMILES	TDP1 inh	DT40 TDP1 CPT	ClpP mod	TDP1 cell noCPT
COc1ccccc1NS(=O)(=O)c1ccc(C(=O)NCC(c2ccco2)N2CCCCC2)cc1 (stereo unspecified)	nt	15µM*	0%	-25%
O=S(=O)(c1cccs1)N1CCN(c2ccc(O)cc2)CC1	3%	2.6µM*	nt	2.6µM*
CCOC(=O)c1c(C)c(-c2ccccc2)n(CC(=O)NC2CCCCC2)c1C	3%	1%	1%	-10%
CCOC(=O)Cn1nc(-c2ccccc2)c(-c2ccccc2)nc1=O	nt	-1%	nt	-8%
CCOc1ccc(S(=O)(=O)n2cc(-c3ccc(F)cc3)c(N)n2)cc1	0%	3%	-1%	-21%
CCCSc1ncc(Cl)c(C(=O)Nc2ccc(S(=O)(=O)N3CCCCC3C)cc2)n1 (stereo unspecified)	4%	?	-7%	8.2µM*
CC(C)(C)[C@H]1C=C(C(=O)NCc2nc3ccccc3[nH]2)O[C@@H](OCc2ccc(CO)cc2)C1	1%	21µM*	1%	?
COc1ccc(NC(=O)CSc2ccc3c(c2)OCCO3)cc1OC	3%	21µM*	2%	?
CCCCNC(=O)CSc1nnc(C)c2c(C)n(-c3ccccc3)nc12	6%	?	-3%	?
COc1cccc(OCC(O)CN2CCC(CN3C(=O)c4cccc5cccc(c45)C3=O)CC2)c1 (stereo unspecified)	-2%	8.2µM*	nt	7.3µM*
CCc1nnc(N2C(=O)c3cccc4cccc(c34)C2=O)s1	6%	-4%	16µM*	?
O=Cc1coc2ccc3ccccc3c2c1=O	nt	0%	0%	-14%
Cc1cccc(N2C(=O)/C(=C/c3cccnc3)SC2=S)c1	nt	?	nt	-27%
Cn1c2ccccc2c2ncn(Cc3ccco3)c(=O)c21	-1%	-12%	32µM*	-12%
CCC(Sc1ncc(S(=O)(=O)c2ccc(C)cc2)c(=O)[nH]1)C(=O)Nc1cc(C)ccc1C (stereo unspecified)	0%	nt	-5%	nt
CC(C)NC(=O)C1(C)CN(S(C)(=O)=O)CC(=O)N1Cc1cccc(C(F)(F)F)c1 (stereo unspecified)	nt	-2%	-5%	?
CCCCOc1ccc(C(=O)NCC(=O)NC2CCN(Cc3ccccc3)CC2)cc1	3%	23µM*	-1%	?
O=C(OC1CC2CC1[C@H]1CCCCN1C2=O)N1CCC(c2ccccc2)CC1 (stereo partly specified)	nt	?	0%	16µM*
Cc1ccc(N(CC(O)Cn2c3ccccc3c3ccccc32)S(=O)(=O)c2ccc(F)cc2)cc1 (stereo unspecified)	nt	?	?	21µM*
COc1cc2c(cc1O)CCC1C2CC[C@]2(C)[C@@H](O)CC[C@@H]12 (stereo partly specified)	9%[56.1 µM]	nt	nt	nt
CC(=O)c1ccc(NC(=O)CSc2nc(-c3ccccc3C)nc3c2c(=O)n(C)c(=O)n3C)cc1	3%	?	2%	?
CCc1ccc(/C=N/NC(=O)c2cc(-c3cccc([N+](=O)[O-])c3)n[nH]2)cc1	nt	3.7µM*	nt	2.9µM*
COc1cccc(-c2cc(C(F)(F)F)nc(NCCc3ccc(OC)c(OC)c3)n2)c1	0%	?	?	?
CN(C)S(=O)(=O)N1CCC(Oc2ccc(C(=O)NCc3cnn(C)c3)cc2)CC1	4%	-21%	-1%	21µM*
CC(C)CN(C)c1ccc(/C=C2\C=Cc3ccccc32)cc1	nt	2.8µM*	0%	2.5µM*
O=C(c1cccc(S(=O)(=O)N2CCOCC2)c1)N1CCCc2ccccc21	0%	-23%	2%	-13%
